Measured values reported in PubChem BioAssay.
Values joined by “and” are separate entries in the source; they are usually repeats but may differ in a detail not shown here. Identical values can stand only once. Some structures have more than one record in an assay (separate samples or runs), and their calls can disagree. Active and inactive are the calls of the source. Rule as the data show it: active = inhibition above about 80%; inactive = the rest.

Assay: growth inhibition, single agent and combos, cell-based, chromothripsis tumors, cisplatin or BGB combos (AID 1671450);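 also: cells exposed to compound for four days; 0% = vehicle DMSO and 100% = cell killing by high DMSO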
Details: HDN33 neuroblastoma cells, BGB combo, at 5 µM, stronger effect = higher value

Which inhibition does the source give for `Cc1c(N)nc(C(CC(N)=O)NCC(N)C(N)=O)nc1C(=O)NC(C(=O)NC(C)C(O)C(C)C(=O)NC(C(=O)NCCc1nc(-c2nc(C(=O)NCCC[S+](C)C)cs2)cs1)C(C)O)C(O[C@@H]1O[C@@H](CO)[C@@H](O)[C@H](O)[C@@H]1O[C@H]1O[C@H](CO)[C@@H](O)[C@H](OC(N)=O)[C@@H]1O)c1cnc[nH]1` (stereo partly specified) here?
The inhibition was 94.9% and 96.7%.

For `O=c1[nH]c(=O)n(C2OC(CO)C(O)C2O)cc1F` (stereo unspecified), which inhibition is on record?
The inhibition was 98.3%.

Which inhibition does the source give for `O=P(O)(NCCCl)NCCCl` here?
Its inhibition is -3.04%.

For `CC1(C)C(C(=O)Nc2ccc(S(=O)(=O)c3ccc(NC(=O)C4C(C)(C)C4(C)C)cc3)cc2)C1(C)C`, which inhibition is on record?
The inhibition was -17.4%.

Which inhibition does the source give for `CCC1(O)C(=O)OCc2c1cc1n(c2=O)Cc2cc3ccccc3nc2-1` (stereo unspecified) here?
Its inhibition is 91.9% and 99.2%.

With `NC(Cc1ccc(N(CCCl)CCCl)cc1)C(=O)O` (stereo unspecified) as the compound, how does the inhibition read?
Its inhibition is 28.5%.

Which inhibition does the source give for `COc1cc([C@@H]2c3cc4c(cc3[C@H](O)[C@H]3COC(=O)[C@H]23)OCO4)cc(OC)c1O` here?
Its inhibition is 64.5% and 57.8%.

For `COc1cc(C2c3cc4c(cc3C(O)C3COC(=O)C23)OCO4)cc(OC)c1OC` (stereo unspecified), which inhibition is on record?
The inhibition was 67.6%.

Same assay, conditions: HDN33 neuroblastoma cells, at 0.5 µM, stronger effect = higher value

Which inhibition does the source give for `Cc1c(N)nc(C(CC(N)=O)NCC(N)C(N)=O)nc1C(=O)NC(C(=O)NC(C)C(O)C(C)C(=O)NC(C(=O)NCCc1nc(-c2nc(C(=O)NCCC[S+](C)C)cs2)cs1)C(C)O)C(O[C@@H]1O[C@@H](CO)[C@@H](O)[C@H](O)[C@@H]1O[C@H]1O[C@H](CO)[C@@H](O)[C@H](OC(N)=O)[C@@H]1O)c1cnc[nH]1` (stereo partly specified) here?
The inhibition was 56.2% (inactive) and 63.6% (inactive).

With `O=c1[nH]c(=O)n(C2OC(CO)C(O)C2O)cc1F` (stereo unspecified) as the compound, how does the inhibition read?
Its inhibition is 71.5% (inactive).

Which inhibition does the source give for `O=P(O)(NCCCl)NCCCl` here?
Its inhibition is -31.2% (inactive).

Which inhibition does the source give for `CC1(C)C(C(=O)Nc2ccc(S(=O)(=O)c3ccc(NC(=O)C4C(C)(C)C4(C)C)cc3)cc2)C1(C)C` here?
The inhibition was -53.9% (inactive).

For `CCC1(O)C(=O)OCc2c1cc1n(c2=O)Cc2cc3ccccc3nc2-1` (stereo unspecified), which inhibition is on record?
The inhibition was 76.6% (inactive) and 90.4% (active).

For `NC(Cc1ccc(N(CCCl)CCCl)cc1)C(=O)O` (stereo unspecified), which inhibition is on record?
Its inhibition is -17.3% (inactive).

For `COc1cc([C@@H]2c3cc4c(cc3[C@H](O)[C@H]3COC(=O)[C@H]23)OCO4)cc(OC)c1O`, which inhibition is on record?
The inhibition was 76% (inactive) and 68.9% (inactive).

Which inhibition does the source give for `COc1cc(C2c3cc4c(cc3C(O)C3COC(=O)C23)OCO4)cc(OC)c1OC` (stereo unspecified) here?
Its inhibition is 76.5% (inactive).
